Measurements: PubChem BioAssay
Values without a mark were called inactive. Active and inactive are the calls of the source. Cut-off read from the data, not from the text of the source, unless noted: active = inhibition above about 33%; inactive = the rest.

Key:
[1] = StAR promoter reporter inhibitors, counter-screen for LRH-1 inverse agonist project, cell-based, luminescence, high throughput (AID 651611; in the data active = inhibition above about 28%); details: StAR promoter luciferase reporter counterscreen, at 3.6 µM, stronger effect = higher value
[2] = target: Nuclear receptor subfamily 5 group A member 2 (Homo sapiens) (UniProt O00482); assay: NR5A2 activity suppression in reporter cells – cell-based, luminescence, confirmation (AID 651613; in the data active = inhibition above about 42%;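 note: HEK293T cells co-transfected with LRH-1 and StAR promoter luciferase reporter; 0% = vehicle wells and 100% = parental cells lacking receptor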); details: cell-based LRH-1 luciferase reporter, inverse agonism; at 3.6 µM; stronger effect = higher value
[3] = target: Steroidogenic factor 1 (Homo sapiens) (UniProt Q13285); assay: inverse agonism at SF1 nuclear receptor – cell-based, luminescence, high throughput, counter-screen for LRH-1 inverse agonist project (AID 651614; in the data active = inhibition above about 44%;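 note: cells cotransfected with StAR promoter reporter and SF1 expression vector; 0% = vehicle on cells with receptor and 100% = vehicle on cells lacking receptor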); details: cell-based SF1 luciferase reporter, at 3.6 µM, stronger effect = higher value
[4] = compounds suppressing VP16-driven luciferase signal – cell-based, luminescence, high throughput, counter-screen for LRH-1 inverse agonist project (AID 651615); details: Gal4-VP16 luciferase reporter cells, at 3.6 µM, stronger effect = higher value

Chain of Steroidogenic factor 1 (Homo sapiens) (Q13285 whole entry, looked up, the tested form may be a part): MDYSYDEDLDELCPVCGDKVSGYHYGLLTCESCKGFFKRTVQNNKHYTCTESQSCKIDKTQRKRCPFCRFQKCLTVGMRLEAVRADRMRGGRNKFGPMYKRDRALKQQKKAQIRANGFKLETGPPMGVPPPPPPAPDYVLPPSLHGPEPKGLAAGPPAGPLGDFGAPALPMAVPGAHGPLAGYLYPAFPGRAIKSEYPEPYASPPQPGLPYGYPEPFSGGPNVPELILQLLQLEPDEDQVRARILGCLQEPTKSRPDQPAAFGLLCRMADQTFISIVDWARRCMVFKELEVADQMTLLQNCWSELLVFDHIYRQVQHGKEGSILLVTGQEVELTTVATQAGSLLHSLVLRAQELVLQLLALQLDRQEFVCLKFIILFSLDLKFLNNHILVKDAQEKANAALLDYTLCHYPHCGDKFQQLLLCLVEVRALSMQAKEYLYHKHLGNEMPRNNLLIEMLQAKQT
Chain of Nuclear receptor subfamily 5 group A member 2 (Homo sapiens) (O00482 whole entry, looked up): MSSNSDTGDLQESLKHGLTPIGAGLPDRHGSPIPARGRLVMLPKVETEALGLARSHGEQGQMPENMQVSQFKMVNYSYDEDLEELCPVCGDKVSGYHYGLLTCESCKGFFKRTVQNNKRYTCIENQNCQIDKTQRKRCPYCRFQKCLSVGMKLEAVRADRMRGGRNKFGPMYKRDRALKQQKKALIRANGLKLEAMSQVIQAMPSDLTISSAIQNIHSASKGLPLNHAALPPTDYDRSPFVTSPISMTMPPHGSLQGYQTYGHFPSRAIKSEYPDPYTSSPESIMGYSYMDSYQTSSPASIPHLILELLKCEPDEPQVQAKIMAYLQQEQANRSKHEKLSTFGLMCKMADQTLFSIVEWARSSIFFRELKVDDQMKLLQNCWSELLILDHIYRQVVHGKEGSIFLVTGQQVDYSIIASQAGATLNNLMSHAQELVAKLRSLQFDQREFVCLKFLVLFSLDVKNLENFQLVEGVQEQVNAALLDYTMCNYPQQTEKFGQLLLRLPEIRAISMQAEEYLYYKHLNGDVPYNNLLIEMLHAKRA

SMILES	inhibition [1]	inhibition [2]	inhibition [3]	inhibition [4]
O=C(CSc1nccc(=O)[nH]1)Nc1ccc(N2CCOCC2)cc1	4.42%	61.3% (active)	47.8% (active)	-3.99%
Cc1c(C(=O)N(Cc2ccc(F)cc2)C2CCS(=O)(=O)C2)oc2ccccc12 (stereo not drawn)	36.8% (active)	8.94%	31.4%	-5.18%
COc1ccc2sc(-c3ccc(N(C)C)cc3)c(C#CCCO)c2c1	3.58%	21.3%	53.7% (active)	-4.7%
O=C(Nc1ccc2oc(-c3ccccc3F)nc2c1)c1ccc([N+](=O)[O-])o1	-5.27%	46% (active)	56% (active)	-24.7%
COc1ccccc1Oc1nnnn1-c1ccc(C(N)=O)cc1	15.4%	48% (active)	51.8% (active)	-9.03%
CCCNC(=O)c1sc2c(c1C(=O)Nc1ccccn1)CCCC2	-1.58%	47.1% (active)	42.7% (active)	14.3%
Cc1c(C#N)c(O)n(CCO)c(=O)c1N=Nc1ccc2c(c1)COC2=O	17.9%	39.5%	52.1% (active)	-1%
C=CC(=O)N1C/C(=C/c2ccc(F)cc2)C(=O)/C(=C\c2ccc(F)cc2)C1	27.1%	80% (active)	86.7% (active)	63% (active)
Cc1c(NC(=O)c2cc(-c3cccs3)nc3ccccc23)c(=O)n(-c2ccccc2)n1C	47% (active)	33.5%	18%	2.7%
CC(=O)Nc1ccc(NC(=O)CSc2ccc(-c3ccco3)nn2)cc1	16.1%	49.4% (active)	44.7% (active)	-18.3%
O=C(Nc1ccc(Cl)cn1)c1ccc([N+](=O)[O-])o1	-0.66%	51.5% (active)	55% (active)	-20.8%
COc1ccc2c(c1)CCN(C(=O)CCl)C2C1C(=O)CCCC1=O (stereo not drawn)	10.2%	59% (active)	54.4% (active)	-6.95%
Cc1no[n+]([O-])c1COc1ccc(/C=N/n2nnnc2N)cc1	-1.3%	51.9% (active)	48.4% (active)	0.06%
COc1cc(-c2cnc3c(NC=O)cc(-c4cccc(NC(C)=O)c4)cn23)cc(OC)c1OC	62.9% (active)	74.9% (active)	71.5% (active)	-23.8%
O=C(Nc1nnc(C2=COCCO2)o1)c1ccc([N+](=O)[O-])s1	18.6%	49.4% (active)	40.3%	-6.2%
O=C(CCl)Nc1ccc(N2CCCCCC2)cc1	25%	54.6% (active)	51.3% (active)	-8.63%
O=C(c1ccc(Oc2ccc([N+](=O)[O-])cc2Cl)cc1)N1CCCC1	6.61%	46.2% (active)	58.9% (active)	4.32%
CCCc1cc(=O)n2nc(N3CCC(C(=O)N4CCN(c5ccc(OC)cc5)CC4)CC3)sc2n1	12.6%	56.5% (active)	55.1% (active)	49.8% (active)
Cc1[nH]c2ccccc2c1/C=N/Nc1ccc([N+](=O)[O-])cc1	-1.71%	55.8% (active)	56.5% (active)	-3.15%
CCCc1cc(NCC2CCCO2)n2c(nc3ccccc32)c1C#N (stereo not drawn)	-0.55%	40.1%	35.5%	1.26%
Cn1nnnc1Sc1ncnc2scc(-c3ccc(-c4ccccc4)cc3)c12	19.4%	33.6%	39.4%	-20.2%
O=[N+]([O-])c1ccc(N2CCCC2)cc1N1CCCC1	9.77%	56.8% (active)	60.4% (active)	8.32%
COc1ccccc1-n1c(SCC(=O)Nc2ccc(F)cc2)nc2c(c1=O)SCC2	10.4%	54.9% (active)	55.9% (active)	-9%
COc1ccc(S(=O)(=O)N2CCN(CC(=O)Nc3ccc(C)c(F)c3)CC2)cc1	17.5%	58.6% (active)	51.9% (active)	-4.75%
CC(=O)Nc1cccc(C(=O)OCC(=O)N2CCN(C(=O)COC(=O)c3cccc(NC(C)=O)c3)CC2)c1	21.9%	55.5% (active)	47.6% (active)	-10.3%
COc1ccc(NC(=S)NCCc2ccc(F)cc2)c(OC)c1	7.84%	10.5%	18.5%	-8.33%

SMILES	inhibition [1]	inhibition [2]	inhibition [3]	inhibition [4]
S=C(NCCc1ccccc1)Nc1cccc2cnccc12	-5.25%	45.1% (active)	47.5% (active)	42.3% (active)
OC[C@@H]1CN(Cc2ccc(-c3ccccc3)cc2)C[C@H](n2cnc3c(NCc4ccco4)ncnc32)O1	22.7%	63.7% (active)	65% (active)	33.6% (active)
COc1ccc2c(c1)/C(=C/c1cc(OC)c(OC)c(OC)c1)C(=O)N2	52% (active)	51% (active)	48.2% (active)	41.6% (active)
CCc1cc(=O)oc2cc3occ(-c4ccc(OC)c(F)c4)c3cc12	26.4%	75% (active)	60.6% (active)	23.1%
CC(NC(=O)c1ccc([N+](=O)[O-])o1)C1CC2CCC1C2 (stereo not drawn)	3.5%	49.1% (active)	44.2% (active)	10.8%
Cc1ccc(S(=O)(=O)NCc2ccncc2)cc1	5.31%	54.7% (active)	43% (active)	48.7% (active)
CS(=O)(=O)c1ccc(Cl)c(NC(=O)Nc2ccccc2)c1	-6.75%	25.1%	17.5%	-2.94%
Cc1ccc(/C=C/S(=O)(=O)NCC(=O)OCC(=O)Nc2c(F)cccc2F)cc1	26.3%	52% (active)	55.4% (active)	-18.4%
Cn1c(CCNC(=O)c2cccs2)nnc1SCC(=O)N1CCN(c2ccccc2)CC1	7.98%	29.8%	28.4%	0.01%
COc1ccc(N2CCN(C(=O)C3CCC(Cn4c(=S)[nH]c5ccccc5c4=O)CC3)CC2)cc1 (stereo not drawn)	9.08%	36.1%	39.2%	26.8%
O=C(CN1C(=O)C(c2ccc(F)cc2)=NC12CCCC2)Nc1ccc(F)cc1	23.4%	52.2% (active)	49.4% (active)	38.4% (active)
CS(=O)(=O)N(CC(=O)N1CCN(Cc2ccc3c(c2)OCO3)CC1)Cc1ccc(Cl)cc1	12.5%	63% (active)	44.9% (active)	36.9% (active)
Cc1cc(/C=N/NC(N)=S)c(C)n1-c1ccc(Cl)c(Cl)c1	7.41%	44.5% (active)	39.2%	22.5%
CCCN1Cc2cccc(C(=O)NC(C)c3cccs3)c2C1=O (stereo not drawn)	-7.74%	38.5%	27.5%	0.87%
O=C(COc1ccc(S(=O)(=O)N2CCCC2)cc1Cl)Nc1ccc2c(c1)OCO2	0.49%	50.4% (active)	37%	-9.34%
CC(C)CC1(C)NC(=O)N(CC(=O)Nc2ccc3c(c2)OCCO3)C1=O (stereo not drawn)	16.7%	54.2% (active)	53% (active)	7.91%
Cc1onc(-c2c(F)cccc2Cl)c1C(=O)Oc1ccccc1	-12.8%	41.9% (active)	33.8%	11.2%
N=c1sccn1CC(=O)Nc1ccc(S(N)(=O)=O)cc1	17.1%	54.1% (active)	50.5% (active)	-2.17%
COc1ccc(CCNC(=O)c2ccc(CSc3ccc(Cl)cc3)o2)cc1OC	-6.83%	28.3%	23.4%	30.3%
CC1(C)Cc2ccccc2/C(=C/C(=O)c2ccccc2)N1	0.1%	39%	36.2%	15.6%
COc1ccc(CCNC(=O)CSc2nnc(CNc3ccc(Cl)cc3)o2)cc1OC	1.3%	48.7% (active)	38.9%	-2.14%
Cc1cccc(OCC(=O)Nc2ccncc2)c1C	6.9%	60% (active)	61.9% (active)	36.1% (active)
C#CCN(C[C@@H]1[C@@H](OC(=O)NCc2ccc(OC)c(OC)c2)[C@@H](OC(=O)NCc2ccc(OC)c(OC)c2)CN(C(=O)OC(C)C)N1C(=O)OC(C)C)S(=O)(=O)c1ccc(C)cc1	1.68%	35.2%	30.1%	10.3%
Cc1ccc(Cn2cnc3ccccc32)cc1C	2.29%	36.2%	32.6%	7.91%
COc1ccc(NC(=O)CSc2sc3c(O)cc(=O)[nH]c3c2C#N)c(OC)c1	1.46%	48.8% (active)	47.3% (active)	2.48%
Cc1cc(C)c2c(C)c(C(=O)NCc3ccncc3)oc2c1	9.09%	46.3% (active)	38.3%	7.5%
